In PubChem BioAssay (NCATS):
Unmarked numbers belong to inactive results. Results filed as inconclusive are left out. Where a call stands in place of a potency, no number is given. Calls of active or inactive are those of the source. The call rests on the fitted dose curve; in most records, active means well fitted curve in the direction sought with a large enough effect; inconclusive means small, poorly fitted or top-dose-only effect, or another doubt; inactive means no such curve, though single readings can be large; an effect the other way counts as inactive or inconclusive.

What was measured:
[1] = target: Glutathione peroxidase 1 (Homo sapiens) (UniProt P07203); assay: Primary qHTS Assay for Inhibitors of Recombinant Selenoprotein Glutathione Peroxidase 1 (GPX1) (AID 1845191); further: nearly all actives have a fitted effect of over 65% in size
Chain of Glutathione peroxidase 1 (Homo sapiens) (P07203 whole entry, looked up): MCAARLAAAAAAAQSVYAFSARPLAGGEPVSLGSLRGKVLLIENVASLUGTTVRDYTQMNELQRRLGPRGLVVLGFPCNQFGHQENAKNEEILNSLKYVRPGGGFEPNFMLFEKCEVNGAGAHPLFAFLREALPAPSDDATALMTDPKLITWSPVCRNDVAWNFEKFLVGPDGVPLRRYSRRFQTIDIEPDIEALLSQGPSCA
In short: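 GPX1 10 nM, GR 100 nM, GSH 1 mM, NADPH 0.5 mM, CHP 0.5 mM (final). 30-min cpd preincubation, RT. Ex340/Em450 read t=0, t=15 min.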

[2] = target: Phospholipid hydroperoxide glutathione peroxidase GPX4 (Homo sapiens) (UniProt P36969); assay: Primary qHTS Assay for Inhibitors of Recombinant Selenoprotein Glutathione Peroxidase 4 (GPX4) (AID 1845192); further: nearly all actives have a fitted effect of over 65% in size; on activity change, negative = inhibition: series mostly up to about 50 µM
Chain of Phospholipid hydroperoxide glutathione peroxidase GPX4 (Homo sapiens) (P36969 whole entry, looked up): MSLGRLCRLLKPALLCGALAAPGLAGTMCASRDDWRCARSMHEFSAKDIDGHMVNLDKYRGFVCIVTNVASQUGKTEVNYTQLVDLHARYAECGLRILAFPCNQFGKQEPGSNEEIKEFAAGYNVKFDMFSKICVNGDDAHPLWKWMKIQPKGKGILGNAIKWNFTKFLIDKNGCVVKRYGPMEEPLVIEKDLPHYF
In short: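 qHTS, GR-coupled: GPX4 200 nM + cpd 30 min RT → GSH 1 mM, NADPH 0.5 mM, GR 100 nM → CHP 0.5 mM start; fluor 340/450 at t0 and t15 min; no-enzyme wells as control.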

[3] = target: Luciferin 4-monooxygenase (Photinus pyralis) (UniProt P08659); assay: Primary firefly luciferase (FLuc) qHTS assay for identification of artifact compounds. (AID 1845220); further: nearly all actives have a fitted effect of over 60% in size; on activity change, negative = inhibition: series mostly up to about 54 µM
In short: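 In this counter-screen for luciferase artifacts, test compounds met substrate (10 uM each luciferin and ATP) before 10 nM enzyme started the reaction. Light output was measured 5 min later.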

[4] = Primary fluorescence-based thiol-reactive (MSTI) qHTS assay for identification of artifact compounds. (AID 1845221); further: nearly all actives have a fitted effect of over 65% in size; further: potency means the concentration at half of the fitted maximal effect;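 on activity change, negative = thiol reactive: series mostly up to about 54 µM; thiol-reactive compounds lower the probe fluorescence signal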
In short: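 qHTS titration of compound; 4 uM MSTI, PBS pH 7.4, 2% DMSO; 1 h RT, dark; fluorescence 525/598 nm; normalized to Acetyl-MSTI and MSTI; 4-parameter Hill fit.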

[5] = tested on: Nanoluciferase (engineered Oplophorus gracilirostris luciferase); assay: Primary Nanoluciferase (NLuc) qHTS assay for identification of artifact compounds. (AID 1845222);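 further: NLuc secreted into diluted conditioned medium of S16 cells; series mostly up to about 54 µM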
In short: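 Using secreted nanoluciferase in S16 culture medium (0.22 um filtered, 1:55 dilution), compounds were preincubated 15 min at RT. Signal was generated with Nano-Glo reagent (1:100) over 5 min.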

[6] = Primary redox qHTS assay for identification of artifact compounds. (AID 1845223)
In short: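 Redox-cycling detection via DTT (250 uM final) oxidation coupled to Amplex Red (25 uM)/HRP (250 mU/mL) in HBSS. 15 min preincubation plus 30 min after DTT, room temperature. Ex/Em 525/598 nm; 4-parameter Hill fit against DMSO and 10 uM DA3003.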

In the case of `Cc1ccc(S(=O)(=O)n2ccc(-c3c(-c4ccc(Cl)cc4)noc3C)n2)cc1`, the Potency [1] is reported as “inactive”, the Potency [2] is reported as “inactive” and the Potency [3] is reported as “inactive”. For the same compound, the Potency [4] was “inactive”, the Potency [5] was “inactive” and the Potency [6] was “inactive”.

For `Cc1cccc(-c2[nH]c(Cc3cccc(C(N)=O)c3)nc2-c2ccc3nccnc3c2)n1`, the Potency [1] was “inactive”, the Potency [2] was “inactive” and the Potency [3] was “inactive”. For the same compound, the Potency [4] was “inactive”, the Potency [5] was “inactive” and the Potency [6] was “inactive”.

For `CC1(C)CC2=C3C=CC4C5(C)CCC(O)C(C)(C)C5CCC4(C)C3(C)CCC2(C)C(O)C1` (stereo not drawn), the Potency [1] was “inactive”, the Potency [2] was “inactive” and the Potency [3] was “inactive”. The Potency [4] was 11.6 µM (active), the Potency [5] was “inactive” and the Potency [6] was “inactive”.

In the case of `COc1cc(C)c(C(=O)Oc2cc(C)c(C(=O)Oc3cc(C)c(C(=O)NC(C)C(=O)O)c(O)c3)c(O[C@@H]3O[C@H](CO)[C@@H](O)[C@H](O)[C@H]3OC(C)=O)c2)c(OC)c1` (stereo partly drawn), the Potency [1] is reported as “inactive”, the Potency [2] is reported as “inactive” and the Potency [3] is reported as “inactive”. The Potency [4] was “inactive” and the Potency [5] was “inactive”.

With `CCCN1CCC(c2cccc(S(C)(=O)=O)c2)CC1` the Potency [1] was “inactive”, the Potency [2] was “inactive” and the Potency [3] was “inactive”. For the same compound, the Potency [4] was “inactive”, the Potency [5] was “inactive” and the Potency [6] was “inactive”.

In the case of `Clc1cc2c(NC3CCCC3)nnc(-c3ccncc3)c2cc1Cl`, the Potency [1] is reported as “inactive”, the Potency [2] is reported as “inactive” and the Potency [3] is reported as “inactive”. The Potency [4] was “inactive”, the Potency [5] was “inactive” and the Potency [6] was “inactive”.

For `C[C@@H]1O[C@@H](O[C@H]2[C@@H]3C=CO[C@@H](O[C@@H]4O[C@H](CO)[C@@H](O)[C@H](O)[C@H]4O)[C@@H]3[C@@]3(CO)O[C@@H]23)[C@H](OC(=O)/C=C/c2ccccc2)[C@H](O)[C@H]1O`, the Potency [1] was “inactive”, the Potency [2] was “inactive” and the Potency [3] was “inactive”. The Potency [4] was 7.93 µM (active) and the Potency [5] was “inactive”.

For `NC1CCC(Nc2cc(-c3cccc(NCc4cccc(F)c4)n3)c(Cl)cn2)CC1` (stereo not drawn), the Potency [1] was “inactive”, the Potency [2] was “inactive” and the Potency [3] was “inactive”. For the same compound, the Potency [4] was “inactive”, the Potency [5] was “inactive” and the Potency [6] was “inactive”.

With `N#Cc1c(Oc2ccc(F)c(NC(=O)Cc3cccc(C(F)(F)F)c3)c2)ccc2nc(NC(=O)C3CC3)sc12` the Potency [1] was “inactive”, the Potency [2] was “inactive” and the Potency [3] was “inactive”. The Potency [4] was “inactive”, the Potency [5] was “inactive” and the Potency [6] was “inactive”.

In the case of `CCNC(=O)C1OC(n2cnc3c(N)nc(NCCc4ccc(CCC(=O)O)cc4)nc32)C(O)C1O` (stereo not drawn), the Potency [1] is reported as “inactive”, the Potency [2] is reported as “inactive” and the Potency [3] is reported as “inactive”. The Potency [4] was “inactive”, the Potency [5] was “inactive” and the Potency [6] was “inactive”.

With `C[C@@H]1O[C@@H](O[C@H]2[C@H](O[C@H]3CC[C@@]4(C)C(CC[C@]5(C)C4CC=C4[C@@H]6CC(C)(C)CC[C@]6(C(=O)O[C@@H]6OC[C@H](O)[C@H](O)[C@H]6O[C@@H]6O[C@@H](C)[C@H](O[C@@H]7O[C@H](CO)[C@@H](O)[C@H](O)[C@H]7O)[C@H](O)[C@H]6O)[C@H](O)C[C@]45C)C3(C)C)O[C@H](CO)[C@@H](O[C@@H]3OC[C@@H](O)[C@H](O)[C@H]3O)[C@@H]2O)[C@H](O)[C@H](O)[C@H]1O` (stereo partly drawn) the activity, negative = inhibition [1] was -13.9% [at 9.52 µM], the outcome [2] was “inactive [at 9.73 µM]” and the activity change, negative = inhibition [3] was -1.49% [at 11.6 µM]. It also gave an activity change, negative = thiol reactive [4] of 113% [at 11.5 µM] and an activity, negative = inhibition [5] of 3.16% [at 11.6 µM].

In the case of `COC(=O)C12CCC(C)C(C)C1C1=CCC3C4(C)CCC(OC(C)=O)C(C)(C)C4CCC3(C)C1(C)CC2` (stereo not drawn), the Potency [1] is reported as “inactive”, the Potency [2] is reported as “inactive” and the Potency [3] is reported as “inactive”. The Potency [4] was “inactive”, the Potency [5] was “inactive” and the Potency [6] was “inactive”.

In the case of `O=C1CCC(c2ccccc2)(C2CCN(Cc3ccc(I)cc3)CC2)C(=O)N1` (stereo not drawn), the Potency [1] is reported as “inactive”, the Potency [2] is reported as “inactive” and the Potency [3] is reported as “inactive”. The Potency [4] was “inactive”, the Potency [5] was “inactive” and the Potency [6] was “inactive”.

For `COC(=O)CC(O)C1OC(c2ccccc2)C(O)C1O` (stereo not drawn), the Potency [1] was “inactive”, the Potency [2] was “inactive” and the Potency [3] was “inactive”. The Potency [4] was 8.44 µM (active), the Potency [5] was “inactive” and the Potency [6] was “inactive”.

In the case of `C[C@@H]1O[C@@H](O[C@H]2[C@H](OC(=O)[C@]34CCC(C)(C)C[C@H]3C3=CCC5[C@@]6(C)CC[C@H](O[C@@H]7O[C@H](C(=O)O)[C@@H](O)[C@H](O)[C@H]7O[C@@H]7O[C@H](CO)[C@H](O)[C@H](O)[C@H]7O)[C@@](C)(C=O)C6CC[C@@]5(C)[C@]3(C)C[C@H]4O)O[C@H](C)[C@H](O[C@@H]3O[C@H](C)[C@H](O)[C@H](O)[C@H]3O)[C@@H]2O)[C@H](O)[C@H](O)[C@H]1O[C@@H]1OC[C@@H](O)[C@H](O[C@@H]2O[C@H](CO)[C@@H](O)[C@H](O)[C@H]2O)[C@H]1O` (stereo partly drawn), the activity, negative = inhibition [1] is reported as 1.71% [at 9.52 µM], the outcome [2] is reported as “inactive [at 9.73 µM]” and the outcome [3] is reported as “inactive [at 6.45 µM]”. The activity change, negative = thiol reactive [4] was 292% [at 6.41 µM], the activity, negative = inhibition [5] was 4.73% [at 6.45 µM] and the redox activity (% of DA3003) [6] was 3.32% [at 6.41 µM].

In the case of `C=C1C[C@]23C[C@H]1CC[C@H]2[C@]1(C)CCC[C@@](C)(C(=O)O)[C@H]1[C@@H]3C(=O)O`, the Potency [1] is reported as “inactive”, the Potency [2] is reported as “inactive” and the Potency [3] is reported as “inactive”. The Potency [4] was “inactive” and the Potency [5] was “inactive”.

With `CC(C)=CCC[C@](C)(O[C@@H]1O[C@H](CO)[C@@H](O)[C@H](O)[C@H]1O)[C@H]1CC[C@]2(C)[C@@H]1[C@H](O)CC1[C@@]3(C)CC[C@H](O)C(C)(C)C3[C@@H](O[C@@H]3O[C@H](CO)[C@@H](O)[C@H](O)[C@H]3O[C@@H]3OC[C@@H](O)[C@H](O)[C@H]3O)C[C@]12C` (stereo partly drawn) the Potency [1] was “inactive”, the Potency [2] was “inactive” and the activity change, negative = inhibition [3] was -4.76% [at 11.6 µM]. It also gave an activity change, negative = thiol reactive [4] of 136% [at 11.5 µM], an activity, negative = inhibition [5] of -0.941% [at 11.6 µM] and a redox activity (% of DA3003) [6] of 12.7% [at 11.5 µM].

For `C=C1C(=O)O[C@H](CCC)[C@H]1C(=O)O`, the Potency [1] was “inactive”, the Potency [2] was “inactive” and the Potency [3] was “inactive”. The Potency [4] was “inactive”, the Potency [5] was “inactive” and the Potency [6] was “inactive”.

In the case of `CC1=C(C)C(=O)OC(C(C)C2CCC3C4CC=C5CC(OC6OC(COC7OC(CO)C(O)C(O)C7O)C(O)C(O)C6O)CC(O)C5(C)C4CCC23C)C1` (stereo not drawn), the Potency [1] is reported as “inactive”, the Potency [2] is reported as “inactive” and the Potency [3] is reported as “inactive”. The Potency [4] was “inactive” and the Potency [5] was “inactive”.

For `COC1CC(O[C@H]2CC[C@@]3(C)C(CCC4C3[C@H](OC(C)=O)[C@@H](OC(=O)/C=C/c3ccccc3)[C@]3(C)C(C(C)=O)CC[C@]43O)C2)OC(C)C1OC1CC(OC)C(OC2CC(OC)C(OC3OC(C)C(OC4OC(CO)C(O)C(O)C4O)C(OC)C3O)C(C)O2)C(C)O1` (stereo partly drawn), the outcome [1] was “inactive [at 9.52 µM]”, the activity change, negative = inhibition [2] was -9.21% [at 9.73 µM] and the outcome [3] was “inactive [at 11.6 µM]”. It also gave an activity change, negative = thiol reactive [4] of 2.39% [at 11.5 µM], an activity, negative = inhibition [5] of -1.88% [at 11.6 µM] and a redox activity (% of DA3003) [6] of -6.18% [at 11.5 µM].

In the case of `O=C(CC1C(=O)Nc2ccccc21)OC[C@H]1O[C@@H](OCCc2ccc(O)cc2)[C@H](O)[C@@H](O)[C@@H]1O` (stereo partly drawn), the Potency [1] is reported as “inactive”, the Potency [2] is reported as “inactive” and the Potency [3] is reported as “inactive”. The Potency [4] was 9.22 µM (active), the Potency [5] was “inactive” and the Potency [6] was “inactive”.

For `CC(=O)NC1=NN(C(C)=O)C(C)(c2ccccc2)S1` (stereo not drawn), the Potency [1] was “inactive”, the Potency [2] was “inactive” and the Potency [3] was “inactive”. For the same compound, the Potency [4] was “inactive”, the Potency [5] was “inactive” and the Potency [6] was “inactive”.

In the case of `CCCC(=O)C1CCN(c2ncnc3c2CN(C(=O)c2ccc(-c4ccccc4)cc2)CC3)CC1`, the Potency [1] is reported as “inactive”, the Potency [2] is reported as “inactive” and the Potency [3] is reported as “inactive”. The Potency [4] was “inactive”, the Potency [5] was “inactive” and the Potency [6] was “inactive”.
